Article PMC4336329 (PLoS ONE, 2015)
In all, about 310,000 compounds went through this assay and about 14,000 (4.5%) showed an effect of 50% or more. Effects have a minus sign here. This excerpt belongs to a sample that is enriched for strong results.

What follows are compounds tested against human ether-à-go-go-related gene (hERG) potassium channel (human, UniProt Q12809) (assay: primary screen, population patch clamp on CHO cells stably expressing hERG; higher = less effect of the substance).
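Further: peak tail current of the secondary pulse compared with the same well before compound.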

Chain of human ether-à-go-go-related gene (hERG) potassium channel (Q12809 whole entry, looked up): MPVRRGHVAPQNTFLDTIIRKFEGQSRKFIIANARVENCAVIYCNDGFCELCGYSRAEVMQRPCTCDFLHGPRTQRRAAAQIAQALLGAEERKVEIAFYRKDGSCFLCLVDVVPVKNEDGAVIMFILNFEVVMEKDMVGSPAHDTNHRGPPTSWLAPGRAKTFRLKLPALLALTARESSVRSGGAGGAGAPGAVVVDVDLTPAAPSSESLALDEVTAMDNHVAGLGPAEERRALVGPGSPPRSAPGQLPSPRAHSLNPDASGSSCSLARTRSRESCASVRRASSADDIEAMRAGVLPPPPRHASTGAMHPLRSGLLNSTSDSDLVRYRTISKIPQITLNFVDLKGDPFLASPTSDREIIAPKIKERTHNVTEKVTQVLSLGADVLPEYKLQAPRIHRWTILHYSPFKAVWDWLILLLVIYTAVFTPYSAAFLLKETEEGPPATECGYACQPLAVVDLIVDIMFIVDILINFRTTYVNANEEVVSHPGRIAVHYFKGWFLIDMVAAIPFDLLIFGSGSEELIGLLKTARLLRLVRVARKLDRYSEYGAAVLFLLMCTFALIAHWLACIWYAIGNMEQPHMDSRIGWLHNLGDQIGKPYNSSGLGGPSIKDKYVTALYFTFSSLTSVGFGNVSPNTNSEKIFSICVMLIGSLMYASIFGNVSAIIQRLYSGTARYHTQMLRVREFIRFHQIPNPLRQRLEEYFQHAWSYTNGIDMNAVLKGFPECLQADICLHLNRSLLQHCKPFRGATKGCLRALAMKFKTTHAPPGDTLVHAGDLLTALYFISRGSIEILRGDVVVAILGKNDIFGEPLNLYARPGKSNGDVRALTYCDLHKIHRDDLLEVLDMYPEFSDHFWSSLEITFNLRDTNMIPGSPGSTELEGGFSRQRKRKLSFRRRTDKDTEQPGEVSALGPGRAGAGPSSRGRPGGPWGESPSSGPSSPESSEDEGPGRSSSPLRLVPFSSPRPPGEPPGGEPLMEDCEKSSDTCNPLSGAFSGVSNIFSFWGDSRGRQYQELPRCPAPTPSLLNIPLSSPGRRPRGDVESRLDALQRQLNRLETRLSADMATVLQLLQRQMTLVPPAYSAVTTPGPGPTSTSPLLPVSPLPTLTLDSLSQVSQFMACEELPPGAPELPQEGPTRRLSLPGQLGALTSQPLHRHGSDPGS

Structure (SMILES) | hERG current change (%, negative = inhibition) at 10uM [%]
S=c1[nH]nc(COc2ccccc2)n1/N=C/c1ccc(Br)s1 | -18.8
COCC1CCN(C(=O)c2cc(COc3ccccc3SC)on2)C1 (stereo not shown) | -33.9
COc1ccc(-c2csc3ncnc(NCCCO)c23)cc1 | -13.3
OC(CNCc1ccc(F)cc1)(c1ccccc1)c1ccc(F)cc1 (stereo not shown) | -33.8
COc1ccc(-c2cc(NCc3ccccn3)n3ncnc3n2)cc1 | -23.5
O=C(NCC1CCCO1)C1CCCN(Cc2cnn(-c3ccccc3)c2-n2cccc2)C1 (stereo not shown) | -11.2
COc1ccc(C2c3[nH]c4ccccc4c3CCN2CCCn2cccn2)c(C)c1C (stereo not shown) | -9.49
COc1ccc([C@@H]2C[C@H]3CN(c4ccccc4)C(=O)[C@]34CCCN24)c(OC)c1OC | -78.3
C/C(Cn1cnc([N+](=O)[O-])n1)=N/NC(=O)COc1c(Cl)cc(Cl)cc1Cl | -31.4
CN(C)CCCOc1cccc(Oc2ccccc2)c1.O=C(O)C(=O)O | -34.5
CSc1ccc(CN2CCN(C(=O)c3ccncc3)CC2)cc1 | -21.4
COc1cccc(-c2cc(CC3(O)CCN(CCCc4ccccc4)CC3)on2)c1 | -89.1
COc1ccc(/C=C/C(=O)NCCNC(=O)c2ccccc2)cc1OC | -8.61
c1ccc2c(c1)Nc1cc3ccccc3cc1S2 | 8.83
O=C1COc2ccc(C(=O)c3ccccc3C(=O)NCc3ccccc3)cc2N1 | -5.41
CCN(C(=O)COC(=O)c1ccccc1Nc1cccc(C)c1C)C1CCS(=O)(=O)C1 (stereo not shown) | 2.59
C=CCn1c(SCC(=O)N2CC(=O)Nc3ccccc32)nc2scc(-c3ccccc3)c2c1=O | -1.72
CCc1cc2c(NCCO)ncnc2s1 | 14.3
O=[N+]([O-])c1cc2c(cc1[N+](=O)[O-])OCCOCCOCCOCCO2 | -59.3
CCCn1c2ccccc2c2cnn(CC(=O)NC3CCN(Cc4ccccc4)CC3)c(=O)c21 | -55.1
CC(C)Cc1ccc(C(C)C(=O)Nc2ccc(O)cc2)cc1 (stereo not shown) | 11.3
COc1ccc(S(=O)(=O)N2N=C(c3cccc(NS(C)(=O)=O)c3)CC2c2ccco2)cc1 (stereo not shown) | -3.61

Structure (SMILES) | hERG current change (%, negative = inhibition) at 10uM [%]
CCOC(=O)c1c(C)n(C)c2c(C)cc(O)c(OC(=O)CC)c12 | 7.65
Cn1cc(CN2CCN(Cc3ccccc3)CC2)c(-c2cccc(Cl)c2)n1 | -53
CCOC(=O)C1C(=O)C=C(/C=C/c2ccccc2)CC1c1ccc(Cl)cc1 (stereo not shown) | -0.716
Cc1cc(Cl)ccc1OCCCC(=O)NC1CCN(C)CC1 | -51.2
Cc1ccc(C)c(-c2ccc(=O)n(Cc3cccc(Br)c3)n2)c1 | 10.7
O=C(c1ccc(Cl)cc1)C1CCCN(Cc2ccc3nonc3c2)C1 (stereo not shown) | -34.9
Cc1ccc(NC(=O)c2cc(NC(=O)c3ccco3)ccc2N2CCCCC2)cc1 | 13
CSc1ccc(CN2CCC(n3nccc3NC(=O)CCCc3ccccc3)CC2)cc1 | -82.5
Cc1cccn2c(=O)c3cc(C(=O)NCc4ccco4)c(=N)n(C(C)C)c3nc12 | -77.6
N/C(=N\OC(=O)COc1ccc(Cl)cc1Br)c1cccnc1 | -8.3
Cc1cc(Br)ccc1NC(=O)CN(C)C(=O)COc1cccc2c1OC(C)(C)C2 | -8.15
CN1C(=O)c2ccccc2Sc2ccc(NC(=O)N3CCOCC3)cc21 | -7.88
CCOC(=O)N1CCN(c2ncnc3c2[nH]c2ccc(F)cc23)CC1 | -2.67
COc1ccc2nc(NC(=O)C3CCN(S(=O)(=O)c4cccc5nsnc45)CC3)sc2c1 | 0.473
COc1cc2c(cc1OC)C(=S)NC1(CCCC1)C2 | 9.36
CCOC(=O)C1CCCN(c2c(C(=O)c3ccccc3)cnc3ccc(OC)cc23)C1 (stereo not shown) | -37.5
CN(C)CCCSc1nc(-c2ccccc2)nc2c1CCC2 | -50.3
O=C(Nc1ccc(Cl)c(S(=O)(=O)N2CCOCC2)c1)c1cn2ccccc2n1 | 11.9
Cc1cccc(N(CC(O)CN2CCOCC2)S(=O)(=O)c2ccccc2)c1 (stereo not shown) | -1.7
CN(CC(=O)Nc1ccccc1Cl)C(=O)C1CCN(C(=O)c2ccc(Cl)cc2)CC1 | -35.1
COc1cc(CCC(=O)OCC(=O)Nc2ccc(Br)cc2F)cc(OC)c1OC | -11.6
CC(CNC(=O)CCC(=O)N1CCOc2ccc(Cl)cc21)c1ccccc1 (stereo not shown) | -40.6

Structure (SMILES) | hERG current change (%, negative = inhibition) at 10uM [%]
COc1ccc([N+](=O)[O-])cc1N(CC(O)CN1CCCCC1)S(=O)(=O)c1ccc(C)cc1 (stereo not shown) | -42.7
C=CCNC(=O)/C(C#N)=C/c1c(C)nn(-c2ccccc2)c1Cl | -20
Oc1ccc(/C=N/NC(=S)Nc2cccnc2)c(O)c1 | 17.5
O=C(NCc1ccco1)c1cccc(F)c1 | 6.59
Cc1ccc(CNC(=O)CCN2C(=O)[C@@H]3Cc4ccccc4CN3C2=O)cc1 | -40.5
C/C(NC(=O)c1cccs1)=C1\C(=O)C[C@@H]2[C@H]1C2(C)C | -19.6
CC1CN(C(=O)CN2C(=O)NC3(CCCC3)C2=O)C(=Nc2cccc(S(=O)(=O)N(C)C)c2)S1 (stereo not shown) | -32
Cc1ccc(S(=O)(=O)N(Cc2cccc(F)c2)C(=O)N2CCN(C)CC2)cc1 | 33.1
CCOc1ccccc1-n1nnnc1SCC(=O)NCc1ccco1 | 5.25
CCNC(=S)Nc1ccc(Cc2nc3ccccc3[nH]2)cc1 | 9.19
O=C(Nc1ccc(CN2CCOCC2)cc1)c1ccc(-c2ccc(Cl)cc2Cl)o1 | -7.54
Cc1ccc(-c2cc(C(=O)NCCCN3CCOCC3)c3ccccc3n2)cc1C | 0.698
O=C(Nc1cc(Oc2ccccc2)cc([N+](=O)[O-])c1)C12CC3CC(C1)CC(n1cnc(Cl)n1)(C3)C2 | 13.9
O=C1/C(=C/c2cccnc2)CC/C1=C\c1cccnc1 | -24.5
CN(CC(=O)Nc1ccc(OC(F)(F)F)cc1)C(=O)C1CCC1 | -1.21
O=C(COC(=O)/C=C/c1ccccc1Cl)NC1CCCC1 | 14.6
CCN(CC)CCOc1nnc(-c2ccc(OC)cc2)c2ccccc12 | -65
Cl.NS(=O)(=O)c1cccc(N2CCNCC2)c1 | 11.7
COc1cc(CNCCN2CCOCC2)ccc1OCc1ccc(Cl)cc1.Cl | -42.1
Cc1cc2c(ncn2C)c(NS(=O)(=O)c2ccc(Cl)cc2)c1C | -1.18
CN1CCN(C(=O)c2cc([N+](=O)[O-])cc([N+](=O)[O-])c2)CC1 | 16.7
CN(C)c1ccc(/C=C2\SC(N3CCCCC3)=NC2=O)cc1 | -21.8

Structure (SMILES) | hERG current change (%, negative = inhibition) at 10uM [%]
Cc1cc(C)c2nc(N3CCN(C(=O)c4ccco4)CC3)sc2c1 | -28.5
CN1CCC(Oc2ccccc2Sc2ccc(C(F)(F)F)cc2)CC1.O=C(O)C(=O)O | -63.2
O=C(NC1CCCC1)C(c1cccnc1)N(CCc1ccccc1)C(=O)c1ccco1 (stereo not shown) | -69
C=CCn1cc(C(=O)NCCCN(CC)CC)c(=O)c2cc(S(=O)(=O)N3CCC(C)CC3)ccc21 | -53.7
CC1=CC(C)(C)N(C(=O)CSc2nnc(N)s2)c2cc(C)c(C)cc21 | -6
CCCCCCn1c(CN2CCCCC2C)nc2c1c(=O)n(C)c(=O)n2C (stereo not shown) | -60.5
NCC(O)CN(c1ccccc1)c1ccccc1 (stereo not shown) | 12
Nn1c(Nc2ccccc2)nc2ccccc2c1=O | 14.2
COc1cccc(C(C(=O)NC2CCCC2)N(C(=O)c2ccco2)c2ccc(NC(C)=O)cc2)c1OC (stereo not shown) | -64
COc1ccc(OCC(O)CN2CCN(c3ccccc3)CC2)cc1.Cl (stereo not shown) | -39.2
CCOc1ccc(S(=O)(=O)NCCC(=O)NC2CCN(Cc3ccccc3)CC2)cc1 | -21.8
O=S1(=O)C=CC(Nc2ccccc2)C1 (stereo not shown) | -76
CC(C)N(C(=O)Cn1c(SCC(=O)Nc2nccs2)nc2ccccc21)C(C)C | 12.6
CCOC(=O)N1CCC(NC(=O)c2cc(C(=O)Nc3ccc(S(=O)(=O)N4CCCCC4)cc3)ccc2CO)CC1 | 34.2
O=C(CCNS(=O)(=O)c1ccc(Br)cc1)NC1CCN(Cc2ccccc2)CC1 | -61.9
COc1ccccc1NC(=O)CCCN1C(=O)C2CC=CCC2C1=O (stereo not shown) | 11.1
O=C(NCC1CCCO1)c1ccc([N+](=O)[O-])s1 (stereo not shown) | 25.4
Cc1cccc(C(C(=O)NC2CCCCC2)N(C(=O)c2csnn2)C2CC2)c1 (stereo not shown) | 7.99
CC(C)CN(C(=O)CSc1n[nH]c(-c2cccs2)n1)C1CCS(=O)(=O)C1 (stereo not shown) | -2.69
Cc1c(O)ccc2c(=O)c(-c3nncn3-c3ccccc3)coc12 | 21.2
O=C(CCc1ccccc1)Nc1nccs1 | 14.9
CC(C)CCc1noc(CN2CCC(C(=O)N3CCOCC3)CC2)n1 | -6.13
